# Screening data: PubChem, National Center for Advancing Translational Sciences (NCATS)
# Tb PYK inh = T. brucei pyruvate kinase inhibition | TbPYK enzyme, Kinase-Glo Plus ATP luminescence, 45 min | hit rate 0.12% among 410,000 | Potency, µM (series often up to 76.8 µM), actives largely listed as inhibitors | Q57TT1; also: nearly all actives have a fitted effect of over 50% in size
#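 T. brucei PYK with substrate was exposed to pin-transferred compounds across a concentration series, then started with 130 uM ADP (final). After 45 min at room temperature, Kinase-Glo Plus luminescence was read, normalized and curve-fitted.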
# Sm TGR inh = blocks Schistosoma mansoni thioredoxin glutathione reductase; Q962Y6; purified TGR, DTNB reduction, TNB absorbance 405 nm; Potency, µM (series often up to 114 µM), usual class: inhibitors; hit rate 3% among 360,000; AID 485364; also: nearly all actives have a fitted effect of over 60% in size
#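 TGR 20 nM + NADPH 100 uM (dispensed conc.), cpd preinc 15 min RT; start with NADPH (500 uM addition) then DTNB (15 mM addition). Kinetic TNB absorbance, 405 nm filter. Four-parameter Hill fit across titration.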
# LmPK inh = inhibitors of Leishmania mexicana pyruvate kinase | Q27686 | purified LmPK, Kinase-Glo ATP luminescence, 1 h | Potency, µM (titrated, usually from 57.5 µM), hits mostly inhibitors | hit rate 0.37% among 290,000 | AID 1721
#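 qHTS format; LmPK 0.1 nM; substrates PEP 0.5 mM and ADP 0.1 mM. One-hour room-temperature incubation, then coupled luciferase luminescence; 0.5 nM enzyme wells mark activation.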
# FBPA Giardia inh = Giardia lamblia aldolase inhibition; A8B2U2; purified Giardia FBPA; Potency, µM (highest dose often 59.6 µM), hits mostly inhibitors; hit rate 0.71% among 290,000; AID 2451; also: nearly all actives have a fitted effect of over 55% in size
# Target sequence (A8B2U2 whole entry, looked up): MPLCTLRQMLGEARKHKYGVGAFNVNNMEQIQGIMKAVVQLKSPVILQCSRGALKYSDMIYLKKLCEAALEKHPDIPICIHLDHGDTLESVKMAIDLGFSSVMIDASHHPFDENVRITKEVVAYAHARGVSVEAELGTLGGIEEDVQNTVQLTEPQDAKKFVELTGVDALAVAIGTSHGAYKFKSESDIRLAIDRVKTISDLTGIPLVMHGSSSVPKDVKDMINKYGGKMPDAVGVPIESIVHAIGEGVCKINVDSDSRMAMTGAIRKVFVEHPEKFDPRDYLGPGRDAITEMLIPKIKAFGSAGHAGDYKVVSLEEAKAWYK
#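 Giardia FBPA (40 nM reagent) was preincubated 10 min at RT with compound (up to 57.5 uM final), then substrate plus GAPDH/TPI/NAD/arsenate coupling system with diaphorase/resazurin was added; resorufin fluorescence (525/598 nm) was read after 20 min.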
# Cycloheximide cs = counter-screen for Shiga toxin inhibitors: cycloheximide protein synthesis inhibition | cell reporter, cycloheximide protein synthesis inhibition counterscreen | max response, % | hit rate 12% among 300,000 | AID 2314; in the data active = max response mostly above about 13%, no sharp cut-off; inactive = mostly below about 14%; also: read at 38.3 µM for the half of the compounds with a filed dose
# Shiga inhibitor = inhibitors of Shiga toxin in Vero cells; hit rate 9.2% among 290,000; Vero cells, Shiga toxin protein synthesis inhibition reporter; inhibition, % at 38.7 µM; in the data active = inhibition mostly above about 28%, no sharp cut-off; inactive = mostly below about 43%
# Hits are given with their value; – = inactive; ? = inconclusive; · = not tested or not shown; [ ] = dose if it differs, or a comment. This excerpt belongs to a sample that is enriched for hits. Unless noted, calls follow the shape of the dose curve; as a rule, active = well fitted curve in the direction sought with a large enough effect; inconclusive = small, poorly fitted or top-dose-only effect, or another doubt; inactive = no such curve, though single readings can be large; an effect the other way counts as inactive or inconclusive.
SMILES,Tb PYK inh,Sm TGR inh,LmPK inh,FBPA Giardia inh,Cycloheximide cs,Shiga inhibitor
COc1ccc2c(c1)c(N1CCCC1=O)c(C(=O)Nc1ccc(Cl)cc1C)n2C,–,–,·,·,·,·
NC[C@@H]1O[C@H](OC2[C@@H](CO)O[C@@H](OC3[C@H](O)[C@H](N)C[C@H](N)[C@H]3OC3O[C@H](CO)[C@@H](O)[C@H](O)[C@@H]3N)[C@H]2O)C(N)[C@H](O)[C@@H]1O (some centres undefined),–,·,·,·,·,·
O=S1(=O)N=C(Nc2nc3c(s2)CCCC3)c2ccccc21,–,–,–,–,28,57
O=C(N/N=C/c1cc(Br)c(Br)o1)c1cccnc1,–,28.2µM,–,?,–,–
Cc1cccc(C)c1NC(=O)c1cn(-c2ccccc2)nc1-c1ccccc1,–,–,–,–,–,–
COC/C=C/C1=CC2=CC(=O)C(C)(OC(=O)C3CCCC3)C(=O)C2=CO1 (centres undefined),–,3.5µM,–,?,–,–
O=C1CC(c2ccco2)CC2=C1C1c3ccccc3C(=O)N1c1ccccc1N2 (centres undefined),–,35µM,–,–,–,–
OCCNc1cnc2ccccc2n1,–,–,–,–,19.3,51.0
Cc1occc1C(=O)Nc1ccccc1NC(=O)c1ccoc1C,–,·,·,·,·,·
Cc1ccc(C(=O)Nc2ccc3c(c2)OCO3)cc1NC(=O)c1ccco1,–,–,–,–,27,74
Cc1ccc(Cl)c(OCC(=O)Nc2cccnc2)c1,–,–,–,·,58,105
CNc1nc2ccccc2n1CC(=O)c1ccccc1,–,–,–,?,22,–
CCCn1c(-c2ccc(OC)cc2)nc2nc3ccccc3nc21,–,–,–,–,–,–
O=C(O)CCc1ccc(-c2ccccc2)n1CC(=O)Nc1ccccc1C(F)(F)F,–,39.8µM,·,·,·,·
COc1cc(NC(=O)c2ccc3c(c2)OCCO3)ccc1NC(=O)c1cccs1,–,·,–,–,21.8,–
Cc1ccc(C(=O)NCC(=O)N2CCC3(CC2)NCCc2[nH]cnc23)cc1C,–,–,–,·,–,–
CC/C(=N\NC(=O)c1ccccc1)c1c(O)n(Cc2ccccc2)c(=O)[nH]c1=O,–,?,–,–,57,54
Cc1ccc(C)c(S(=O)(=O)N2CCN(Cc3cc4c(cc3O)OCO4)CC2)c1,–,0.631µM,·,·,·,·
O=c1ccc(-c2ccc(S(=O)(=O)Nc3ccccc3Cl)o2)n[nH]1,–,39.8µM,–,–,–,–
O=C(Nc1cccc2cccnc12)c1ccc(F)cc1,–,–,·,·,35.5,64.2
COc1ccc(/C=N/NS(C)(=O)=O)c(OC)c1,–,–,–,–,–,–
S=c1[nH]nc(-c2ccco2)n1Cc1ccccc1,?,–,14µM,–,–,–
COc1ccc(-c2nn(-c3ccccc3)cc2N)cc1,–,–,–,–,61.3,182.7
Cc1csc(C(=O)NN)c1N(C)C,–,–,–,–,32.3,73.9
CCOc1ccc(Nc2nc(N)nc(CSC(=S)N3CCOCC3)n2)cc1,–,–,–,–,44,–
SMILES,Tb PYK inh,Sm TGR inh,LmPK inh,FBPA Giardia inh,Cycloheximide cs,Shiga inhibitor
CCN(CC(=O)NCc1cccs1)C(=O)/C=C/c1cc(OC)c(OC)c(OC)c1,–,–,·,·,·,·
COC(=O)C1=C(C(=O)OC)[C@@H]2N(Cc3ccccc3)c3ccccc3[C@@]23C[C@@H](C(=O)OC)N(S(=O)(=O)c2ccc(C)cc2)C3=N1,·,·,–[11.5 µM],–[12.9 µM],·,·
CC(=O)Nc1ccc(S(=O)(=O)n2nc(-c3ccc(C)cc3)nc2N)cc1,–,–,–,–,–,–
CCCNC(=O)c1cc(-c2ccc(Br)cc2)on1,–,–,–,–,33.9,66.1
O=C(c1ccc(F)cc1)N1CCN(CCc2ccncc2)CC1,–,39.8µM,·,·,·,·
Cc1ccccc1N1C(=O)NC(=O)/C(=C\c2cc(Br)c(N3CCOCC3)o2)C1=O,–,?,–,–,–,–
COC(=O)CC1C(=O)NCCN1C(=O)c1ccccc1 (centres undefined),–,–,–,–,–,–
Cc1ccccc1Cn1nnc(C(=O)Nc2ccc3c(c2)OCCO3)c1N,–,–,·,·,·,·
Cc1nonc1OCCNc1ccc([N+](=O)[O-])cc1[N+](=O)[O-],–,–,–,–,–,–
COc1cc(/C=C/C(=O)Nc2ccc3nc4n(c(=O)c3c2)CCCC4)cc(OC)c1OC,–,–,–,–,–,–
Oc1cccc(C=NCc2ccccc2)c1O,–,50µM,–,7.1µM,–,–
COc1ccccc1C(=O)NNC1=C(C(=O)C(F)(F)F)CCC1,–,?,–,–,17.2,83.9
COc1cccc(C(=O)Nc2nnc(-c3ccccc3)s2)c1OC,–,–,–,–,43,41
Nc1c(Cl)ncnc1Nc1ccc(C(=O)O)cc1,–,·,·,·,·,·
CC1=NN(c2ccccc2C(=O)O)C(=O)C1N=Nc1ccccc1 (centres undefined),–,–,–,–,–,–
Cc1ccc(O)c(N=Cc2ccc(C)s2)c1,–,–,–,?,37.4,52.2
COc1cccc(-c2nc(CS(=O)(=O)CC(=O)N3CCN(c4ccccc4)CC3)c(C)o2)c1,–,–,·,·,·,·
CCOC(=O)N1CCC2(CC1)C(C#N)=C(N)Oc1c2c(C)nn1-c1cccc(Cl)c1,–,1.1µM,–,–,–,–
COc1ccc(OC)c(NC(=O)CC(=O)Nc2ccc3nc4n(c(=O)c3c2)CCCCC4)c1,–,–,·,·,·,·
Cc1ccc(-c2nn(Cc3ccccc3)cc2C(=O)N2CCN(c3ccccn3)CC2)cc1,–,–,·,·,·,·
COc1cc(OC)c(CN2CCc3c([nH]c4ccccc34)C2)cc1Br,–,35.5µM,–,–,–,–
CCN(Cc1cnn(C)c1)C(=O)c1cc(COc2ccc(F)cc2F)on1,–,–,–,–,15,–
COc1ccc(Cl)cc1NC(=O)C/C(C)=N/NC(=O)Cc1ccccc1,–,–,–,–,–,43.6
CC(C)(C)c1ccc(/C=C/C(=O)c2ccc(NC3=NCCCS3)cc2)cc1,–,–,–,–,30.9,78.3
O=C(CNS(=O)(=O)c1c(Cl)cccc1Cl)OCc1csc(-c2ccccc2)n1,–,–,–,–,18,–
SMILES,Tb PYK inh,Sm TGR inh,LmPK inh,FBPA Giardia inh,Cycloheximide cs,Shiga inhibitor
C/C(N)=C(/C#N)C(=O)CSc1nc2ccc(C)cc2[nH]1,–,–,–,–,56.2,86.0
COc1cc(OC)c(NC(=O)C2CCN(S(=O)(=O)c3c(C)noc3/C=C/c3c(C)cc(C)cc3C)CC2)cc1Cl,–,–,·,·,·,·
CC(=O)Nc1cccc(C(=O)OCC(=O)NCc2ccc(F)cc2)c1,–,–,–,–,–,–
COc1ccc(Cc2nc3ccc(C(=O)N4CCCC4)cc3o2)cc1,–,–,–,·,70,106
CC(CC(=O)Nc1ccc2c(c1)c(=O)n(C)n2Cc1ccc(F)cc1)C(F)(F)F (centres undefined),–,·,·,·,·,·
O=C(CCc1ccccc1)Nc1ccc(F)cc1F,–,–,–,–,23,67
Cc1ccc(-c2noc(CSc3ccccc3)n2)cc1,–,–,–,–,33,77
CCn1ccc(C(=O)Nc2ncc(C)s2)n1,–,?,–,·,27.7,56.9
CN1/C(=C\C(=O)c2cccnc2)Sc2ccccc21,–,–,–,–,42,93
